Source: PubChem BioAssay (NCI)
This is part of a sample that, as a whole, favours compounds with a hit. Of some 83,000 tested, about 20% had one in any assay.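 A percent growth of 40 corresponds to 60% growth inhibition; 0 means no net growth; -100 means all cells died. Active threshold: below 10.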 Unmarked numbers belong to inactive results. Active and inactive are the calls of the source.

tested on: IGROV1 ovarian; assay: NCI-60 one-dose screen, 48 h (100 = growth as untreated, 0 = no growth, -100 = all killed); conditions: 10 µM unless noted

| SMILES | growth |
| --- | --- |
| COc1ccc(/C=N/NC(=O)Cn2c(-c3ccc(S(C)(=O)=O)cc3)nc3ccccc32)cc1 | 91.4% |
| CN(C)CCCn1c2c(c3ccncc3c1=O)C(=O)c1ccccc1-2 | 0.297% (active) |
| OC1(c2ccccc2)c2ccccc2N(c2ccccc2)c2ccc(Cl)cc21 (stereo not given) | -94.5% (active) |
| CC1(/C=C/c2ccc(-c3ccccc3)cc2)CCn2cnc3ncnc(c32)N1O (stereo not given) | 15.3% |
| C=C1C(=O)O[C@H]2[C@H]1CC/C(COC(=O)/C=C\C(=O)NCc1ccc(Cn3c(=O)sn(CCCCl)c3=O)cc1)=C\CC[C@@]1(C)O[C@@H]21 | 58.6% |
| C#Cc1cccc(NC(=O)C2CCCCN2C(=O)CCl)c1 (stereo not given) | -69.9% [8.25 µM] (active) |
| O=C1CCCC1[n+]1ccccc1 (stereo not given) | 101% |
| N#C/C(=C\c1ccc(-c2cccc(Cl)c2)o1)C(=O)Nc1ncc(Cc2ccc(Cl)cc2)s1 | 30.5% |
| O=S(O)c1cc(Cl)cc(Cl)c1OCc1ccccc1 | 109% |
| O=C(C1=Cc2cc3ccccc3n2Cc2cnnn21)c1ccc(F)cc1 | 90% |
| CC(C)Cc1nc(Nc2ccccc2)[nH]c(=O)c1C#N | 71.4% |
| C[N+]1=C(/C=C/c2ccccc2Cl)C(C)(C)c2ccccc21 | 90.6% |
| CSc1ccc(N2C(=N)C(=S)N(c3ccc(C)cc3)C2=O)cc1 | 103% |
| CC[C@H](Nc1nc(N)nc(C)c1C#N)c1nc2cccc(CN(C)c3ncc(C(=O)NO)cn3)c2c(=O)n1-c1ccccc1 | -36.2% (active) |
| CC(C)CCC[C@@H](C)[C@H]1CC[C@H]2[C@@H]3CC=C4c5sc(Nc6cc(C(F)(F)F)cc(C(F)(F)F)c6)nc5CC[C@]4(C)[C@H]3CC[C@]12C | 97.7% |
| N#CC1=C(N)Oc2c(sc3c(F)cccc23)C1c1ccc([N+](=O)[O-])cc1 (stereo not given) | -26% (active) |
| c1ccc(-c2c(-c3ccccc3)[n+](Cc3ccc4ccccc4c3)cn2Cc2ccc3ccccc3c2)cc1 | -73.8% (active) |
| O=C(CSc1nnnn1-c1ccccc1)Nc1ccc(Oc2ccccc2)cc1 | 61.9% |
| Cc1ccc2c(c1)nc(C)n2-c1ncnc2c1CC(C)c1cc(O)ccc1N2C (stereo not given) | 51.4% |
| Fc1ccc2[nH]cc(-c3nc(-c4c[nH]c5c(Cl)nccc45)cs3)c2c1 | 61.7% |

| SMILES | growth |
| --- | --- |
| COc1ccc(Oc2ccc(/C=C/C(=O)c3ccc(OC)c(OC)c3)cc2)cc1 | 85.5% |
| CCCCC#Cc1c(I)n(C2OC(CO[Si](C)(C)C(C)(C)C)C3OC(C)(C)OC32)c(=O)n(C(=O)c2ccccc2)c1=O (stereo not given) | 27.4% |
| O=C(N/N=C/c1ccc(Cl)cc1)c1ccc(NC(=O)c2ccccn2)cc1 | 30.9% |
| COc1cc(-c2cc(-c3ccc(Nc4nc(Nc5ccc(Cl)cc5)nc(Nc5ccc(Cl)cc5)n4)cc3)no2)cc(OC)c1OC | 71% |
| NCCCNc1nc2ccccc2c2c(=O)c3cc(Cl)ccc3sc12 | -1.46% (active) |
| Cc1ccc(OCCOCCOCCOCCOCCOc2ccc(C)n(O)c2=S)c(=S)n1O | 15.5% |
| CC1(C)CC(=O)C2=C(C1)C(c1ccc(Cl)cc1)n1ncc(C#N)c1N2 (stereo not given) | 85.7% |
| CN(C)/C(N)=N/N=C(\c1ccccc1)c1ccccn1 | 93.7% |
| c1ccc(Nc2nc3c(s2)CCc2c[nH]cc2-3)nc1 | 86.2% |
| COc1cc2c(cc1OCCCN1CCN(C(=S)SCCC(C#N)(c3ccccc3)c3ccccc3)CC1)N=C[C@@H]1CCCN1C2=O | -89.4% (active) |
| O=C(NCCCCCCNC(=O)OCc1ccc2c(Cl)cc(Cl)c(O)c2n1)OCc1ccc2c(Cl)cc(Cl)c(O)c2n1 | -88.3% (active) |
| O=C(/C=C/c1ccccc1)N(C1CCCCC1)C1CCCCC1 | 116% |
| C=CCn1cc(-c2nc3ccccc3s2)c2cc(-c3ccc4c5c(cccc35)C(=O)N(CCO)C4=O)ccc21 | 77.7% |
| COc1cc(/C=C/C(=O)c2cccc(-n3cc(-c4ccc(Cl)cc4)[nH]c3=O)c2)ccc1O | -10.6% (active) |
| O=C1Nc2ccc(Cl)cc2/C1=C/c1ccc[nH]1 | 58.2% |
| Cn1c2ccccc2c2c3c(c4c5cc(Br)ccc5n(C)c4c21)C(=O)N(O)C3=O | 21.5% |
| O=S(=O)(NCCNc1nccc(-c2c(-c3ccc(F)c(O)c3)nc3sccn23)n1)c1ccc(Cl)cc1 | 30.3% |
| Cc1ccc(OCCOCCOCCOc2ccc(C)n(O)c2=S)c(=S)n1O | 72% |
| C[C@@H]1NC(=O)[C@H](Cc2ccccc2)N(Cc2cccnc2)C1=O | 107% |
| C=CC(CC(c1ccccc1)(c1ccccc1)c1ccccc1)N(CC)CC (stereo not given) | 77% |

tested on: OVCAR-3 ovarian; assay: as above; conditions: 10 µM unless noted

| SMILES | growth |
| --- | --- |
| COc1ccc(/C=N/NC(=O)Cn2c(-c3ccc(S(C)(=O)=O)cc3)nc3ccccc32)cc1 | 103% |
| CN(C)CCCn1c2c(c3ccncc3c1=O)C(=O)c1ccccc1-2 | -12.3% (active) |
| OC1(c2ccccc2)c2ccccc2N(c2ccccc2)c2ccc(Cl)cc21 (stereo not given) | -98.1% (active) |
| CC1(/C=C/c2ccc(-c3ccccc3)cc2)CCn2cnc3ncnc(c32)N1O (stereo not given) | 37.2% |
| C=C1C(=O)O[C@H]2[C@H]1CC/C(COC(=O)/C=C\C(=O)NCc1ccc(Cn3c(=O)sn(CCCCl)c3=O)cc1)=C\CC[C@@]1(C)O[C@@H]21 | 37.4% |
| C#Cc1cccc(NC(=O)C2CCCCN2C(=O)CCl)c1 (stereo not given) | -66.3% [8.25 µM] (active) |
| O=C1CCCC1[n+]1ccccc1 (stereo not given) | 97.8% |
| N#C/C(=C\c1ccc(-c2cccc(Cl)c2)o1)C(=O)Nc1ncc(Cc2ccc(Cl)cc2)s1 | 11.3% |
| O=S(O)c1cc(Cl)cc(Cl)c1OCc1ccccc1 | 107% |
| O=C(C1=Cc2cc3ccccc3n2Cc2cnnn21)c1ccc(F)cc1 | 104% |
| CC(C)Cc1nc(Nc2ccccc2)[nH]c(=O)c1C#N | 30.8% |
| C[N+]1=C(/C=C/c2ccccc2Cl)C(C)(C)c2ccccc21 | 78.3% |
| CSc1ccc(N2C(=N)C(=S)N(c3ccc(C)cc3)C2=O)cc1 | 105% |
| CC[C@H](Nc1nc(N)nc(C)c1C#N)c1nc2cccc(CN(C)c3ncc(C(=O)NO)cn3)c2c(=O)n1-c1ccccc1 | 5.16% (active) |
| CC(C)CCC[C@@H](C)[C@H]1CC[C@H]2[C@@H]3CC=C4c5sc(Nc6cc(C(F)(F)F)cc(C(F)(F)F)c6)nc5CC[C@]4(C)[C@H]3CC[C@]12C | 102% |
| N#CC1=C(N)Oc2c(sc3c(F)cccc23)C1c1ccc([N+](=O)[O-])cc1 (stereo not given) | -55.1% (active) |
| c1ccc(-c2c(-c3ccccc3)[n+](Cc3ccc4ccccc4c3)cn2Cc2ccc3ccccc3c2)cc1 | -91.1% (active) |
| O=C(CSc1nnnn1-c1ccccc1)Nc1ccc(Oc2ccccc2)cc1 | 100% |
| Cc1ccc2c(c1)nc(C)n2-c1ncnc2c1CC(C)c1cc(O)ccc1N2C (stereo not given) | 14.6% |
| Fc1ccc2[nH]cc(-c3nc(-c4c[nH]c5c(Cl)nccc45)cs3)c2c1 | 70.9% |

| SMILES | growth |
| --- | --- |
| COc1ccc(Oc2ccc(/C=C/C(=O)c3ccc(OC)c(OC)c3)cc2)cc1 | 86.7% |
| CCCCC#Cc1c(I)n(C2OC(CO[Si](C)(C)C(C)(C)C)C3OC(C)(C)OC32)c(=O)n(C(=O)c2ccccc2)c1=O (stereo not given) | -59.7% (active) |
| O=C(N/N=C/c1ccc(Cl)cc1)c1ccc(NC(=O)c2ccccn2)cc1 | 0.827% (active) |
| COc1cc(-c2cc(-c3ccc(Nc4nc(Nc5ccc(Cl)cc5)nc(Nc5ccc(Cl)cc5)n4)cc3)no2)cc(OC)c1OC | 86% |
| NCCCNc1nc2ccccc2c2c(=O)c3cc(Cl)ccc3sc12 | -60% (active) |
| Cc1ccc(OCCOCCOCCOCCOCCOc2ccc(C)n(O)c2=S)c(=S)n1O | 29.6% |
| CC1(C)CC(=O)C2=C(C1)C(c1ccc(Cl)cc1)n1ncc(C#N)c1N2 (stereo not given) | 113% |
| CN(C)/C(N)=N/N=C(\c1ccccc1)c1ccccn1 | 93.7% |
| c1ccc(Nc2nc3c(s2)CCc2c[nH]cc2-3)nc1 | 74.1% |
| COc1cc2c(cc1OCCCN1CCN(C(=S)SCCC(C#N)(c3ccccc3)c3ccccc3)CC1)N=C[C@@H]1CCCN1C2=O | -89.3% (active) |
| O=C(NCCCCCCNC(=O)OCc1ccc2c(Cl)cc(Cl)c(O)c2n1)OCc1ccc2c(Cl)cc(Cl)c(O)c2n1 | -73.6% (active) |
| O=C(/C=C/c1ccccc1)N(C1CCCCC1)C1CCCCC1 | 89.6% |
| C=CCn1cc(-c2nc3ccccc3s2)c2cc(-c3ccc4c5c(cccc35)C(=O)N(CCO)C4=O)ccc21 | 105% |
| COc1cc(/C=C/C(=O)c2cccc(-n3cc(-c4ccc(Cl)cc4)[nH]c3=O)c2)ccc1O | 3.36% (active) |
| O=C1Nc2ccc(Cl)cc2/C1=C/c1ccc[nH]1 | 90.5% |
| Cn1c2ccccc2c2c3c(c4c5cc(Br)ccc5n(C)c4c21)C(=O)N(O)C3=O | 6.42% (active) |
| O=S(=O)(NCCNc1nccc(-c2c(-c3ccc(F)c(O)c3)nc3sccn23)n1)c1ccc(Cl)cc1 | 45.4% |
| Cc1ccc(OCCOCCOCCOc2ccc(C)n(O)c2=S)c(=S)n1O | 15.9% |
| C[C@@H]1NC(=O)[C@H](Cc2ccccc2)N(Cc2cccnc2)C1=O | 110% |
| C=CC(CC(c1ccccc1)(c1ccccc1)c1ccccc1)N(CC)CC (stereo not given) | 70.1% |
